Reference: PubChem BioAssay (NCI)
The panel holds about 83,000 compounds, 20% with a hit somewhere; the sample as a whole holds those more often.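 Note: values are percent growth. 100 is the growth of untreated cells, values between 100 and 0 indicate rising inhibition; between -100 and 0 indicates cell death.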 Unmarked numbers belong to inactive results. Active and inactive are the calls of the source. How the source made its calls: active means growth percent below 10; inactive means the rest.

tested on: EKVX NSCLC; experiment: NCI-60 one-dose screen, 48 h (100 = growth as untreated, 0 = no growth, -100 = all killed); details: 10 µM unless noted

Row | SMILES | growth
1 | O=P(O)(O)OCC1OC(n2cnc3c(NCc4ccco4)ncnc32)C(O)C1O (stereo unspecified) | 48.6%
2 | C=CN(C(=O)N1CCN(c2cc3c(cc2F)c(=O)c(C(=O)O)cn3C2CC2)CC1)c1nc(-c2ccc(OC)cc2)cs1 | 23.7%
3 | CC(=O)Oc1ccc(OC(C)=O)c2ccccc12 | 92.3%
4 | O=C1c2ccccc2C(=O)c2c1cc1c(c2[N+](=O)[O-])OCO1 | 22.9%
5 | Cc1cccc2c1C[C@@]1(C2=O)C(c2ccc(C(C)(C)C)cc2)=NOS1=O (stereo partly specified) | 79.2%
6 | COc1cccc(Nc2ncnc3cc(NC(=O)CCl)ccc23)c1 | -24.4% (active)
7 | NC(N)=NS(=O)(=O)c1ccc(NC2=C(I)C(=O)c3ncccc3C2=O)cc1 | 105%
8 | Cc1c(CN)cc(-c2ccc(Cl)cc2)n1-c1ccccc1 | 82.6%
9 | O=C1Nc2ccccc2C1(c1c[nH]c2ccccc12)c1c[nH]c2ccccc12 | 23.3%
10 | CCn1c(-c2cc3c([nH]c4ccccc43)c(-c3cccc(O)c3)n2)n[nH]c1=S | 56.9%
11 | CCN(CC)c1ccc(/C=N/NC(=O)Cc2ccc(Nc3ccnc(C(F)(F)F)c3)cc2)c(O)c1 | 10.5%
12 | COc1ccc2c(c1)c(-c1nc(-c3c[nH]c4ncccc34)cs1)cn2CCCN1CCOCC1 | 57.8%
13 | CNC(C)[C@H]1CCC2C3CC=C4C(=O)[C@@H](NC(=O)C=C(C)C)CC[C@]4(C)C3CC[C@@]21C (stereo partly specified) | 24.2%
14 | CN(Cc1ccccc1)c1nc(Cl)c(C2CC(c3ccccc3)=NN2c2ccccc2)s1 (stereo unspecified) | 85.3%
15 | N#CC1=C(N)Oc2ccc3ccccc3c2C1c1ccc([N+](=O)[O-])cc1 (stereo unspecified) | 65.8%
16 | COc1ccc(C(=O)Cn2c(C(=O)c3ccc(OC)cc3)nc3ccccc32)cc1 | 73.3%
17 | CC1C(/C=N/NC(N)=S)C(C#N)(C#N)C1(C#N)C#N (stereo unspecified) | 104%
18 | O=C(Cc1ccc(/C=C/C(=O)c2ncc[nH]2)cc1)Nc1cc(C(F)(F)F)cc(C(F)(F)F)c1 | 108%

Row | SMILES | growth
19 | CCOC(=O)c1ccccc1-c1c2ccc(=[N+](C)C)cc-2oc2cc(N(C)C)ccc12 | 34.5%
20 | CCN1C(=O)N(CC)C2C1NN=c1s/c(=C\c3ccc(C(F)(F)F)cc3)c(=O)n12 (stereo unspecified) | 48.5%
21 | Cc1nn(-c2ccccc2)c(N)c1N=C1NC(=O)/C(=C/c2ccc(Br)cc2)S1 | 87.7%
22 | O=C(c1c[nH]c2ccccc12)c1n[nH]c(=S)n1-c1cccc(Br)c1 | 70.9%
23 | Cc1ccc(/C=C/C(=O)Nc2ncc(Cc3ccc(F)cc3)s2)o1 | 48.5%
24 | O=C1/C(=C\c2cccc3nccnc23)SC(=S)N1CCc1ccc(O)cc1 | 100%
25 | COc1cccc(/C=C/C(=O)c2cccc(Nc3nc(Nc4ccccc4)nc(Nc4ccccc4)n3)c2)c1 | 78.6%
26 | C=C1C(=O)O[C@H]2[C@H]1CC/C(COC(=O)c1cc3cc(Cl)ccc3[nH]1)=C\CC[C@@]1(C)O[C@@H]21 | -83% (active)
27 | COc1ccc(Cn2cc(C(=O)N=Nc3c(O)[nH]c4c(C)cccc34)nn2)cc1 | 107%
28 | NC(=O)c1cnc(Nc2cccc(N)c2)nc1NCCCNC(=O)C1CCC1 | 93%
29 | CC1=C2[C@@H](CC1)[C@]1(C)O[C@@](C3CCCCC3)(C[C@H]1OC(=O)CO)[C@H]2OC(=O)/C=C/c1ccccc1 | 83.3%
30 | O=C(Nc1cnc(Nc2ccc(N3CCOCC3)nc2)nc1Oc1ccc(C(F)(F)F)cc1)c1ccncc1 | 100%
31 | Cc1c2cccnc2c(C)c2c1c1cc(CO)ccc1n2C | 20.3%
32 | CCN1CCN(CC(=O)Nc2ccc(-c3cn4c(n3)sc3cc(Oc5ccnc(C(=O)NC)c5)ccc34)cc2)CC1 | 100%
33 | COc1cc(OC)c2sc(-c3ccc(-n4cncc4-c4cc(OC)c(OC)c(OC)c4)cc3)nc2c1 | 58.7%
34 | Ic1ccccc1I | 98.9%
35 | CCC1S/C(=N\N=C(\C)c2cc3cc(Cl)ccc3o2)N(c2ccccc2)C1=O (stereo unspecified) | 102%
36 | CN(CCCNC(=O)CCOCCOCCOCCNC(=O)Cc1ccc2ccc3cccc4ccc1c2c34)CCCNc1cc(-c2ccc3ccccc3c2)nc2ccccc12 | -65.8% (active)

tested on: SN12C renal; experiment: as above; details: 10 µM unless noted

Row | SMILES | growth
37 | CC1(C)[C@@H](O[C@@H]2OC[C@@H](O[C@@H]3O[C@H](CO)[C@@H](O)[C@H](O)[C@H]3O[C@@H]3OC[C@@H](O)[C@H](O)[C@H]3O)[C@H](O)[C@H]2O[C@@H]2O[C@H](CO)[C@@H](O)[C@H](O)[C@H]2O)CC[C@]2(C)[C@H]3CC[C@]45OC[C@@]6(CC[C@](C)(C=O)C[C@H]64)[C@H](O)C[C@@]5(C)[C@]3(C)CC[C@@H]12 | -72.6% (active)
38 | O=C(CCl)NNc1nccc(Nc2ccc(S(=O)(=O)Nc3ccncc3)cc2)n1 | 23.8%
39 | CS(=O)(=O)Nc1cc(-c2ccc3ncc(C#N)c(Nc4ccc(F)c(Cl)c4)c3c2)cnc1Cl | 18.2%
40 | Cc1[nH]c(C2CC(c3ccc(C(F)(F)F)c(F)c3)=NN2c2ccccc2)c(C)c1C(=O)NCC(F)(F)F (stereo unspecified) | 90.7%
41 | O=P(O)(O)OCC1OC(n2cnc3c(NCc4ccco4)ncnc32)C(O)C1O (stereo unspecified) | 12.1%
42 | C=CN(C(=O)N1CCN(c2cc3c(cc2F)c(=O)c(C(=O)O)cn3C2CC2)CC1)c1nc(-c2ccc(OC)cc2)cs1 | 11.3%
43 | CC(=O)Oc1ccc(OC(C)=O)c2ccccc12 | 85.8%
44 | O=C1c2ccccc2C(=O)c2c1cc1c(c2[N+](=O)[O-])OCO1 | 13.9%
45 | Cc1cccc2c1C[C@@]1(C2=O)C(c2ccc(C(C)(C)C)cc2)=NOS1=O (stereo partly specified) | 92.3%
46 | COc1cccc(Nc2ncnc3cc(NC(=O)CCl)ccc23)c1 | -74.7% (active)
47 | NC(N)=NS(=O)(=O)c1ccc(NC2=C(I)C(=O)c3ncccc3C2=O)cc1 | 101%
48 | Cc1c(CN)cc(-c2ccc(Cl)cc2)n1-c1ccccc1 | 87.6%
49 | O=C1Nc2ccccc2C1(c1c[nH]c2ccccc12)c1c[nH]c2ccccc12 | 1.17% (active)
50 | CCn1c(-c2cc3c([nH]c4ccccc43)c(-c3cccc(O)c3)n2)n[nH]c1=S | 63.6%
51 | CCN(CC)c1ccc(/C=N/NC(=O)Cc2ccc(Nc3ccnc(C(F)(F)F)c3)cc2)c(O)c1 | 40.3%
52 | COc1ccc2c(c1)c(-c1nc(-c3c[nH]c4ncccc34)cs1)cn2CCCN1CCOCC1 | 52.7%
53 | CNC(C)[C@H]1CCC2C3CC=C4C(=O)[C@@H](NC(=O)C=C(C)C)CC[C@]4(C)C3CC[C@@]21C (stereo partly specified) | 17%
54 | CN(Cc1ccccc1)c1nc(Cl)c(C2CC(c3ccccc3)=NN2c2ccccc2)s1 (stereo unspecified) | 103%
55 | N#CC1=C(N)Oc2ccc3ccccc3c2C1c1ccc([N+](=O)[O-])cc1 (stereo unspecified) | 90.4%
56 | COc1ccc(C(=O)Cn2c(C(=O)c3ccc(OC)cc3)nc3ccccc32)cc1 | 41%

Row | SMILES | growth
57 | CC1C(/C=N/NC(N)=S)C(C#N)(C#N)C1(C#N)C#N (stereo unspecified) | 105%
58 | O=C(Cc1ccc(/C=C/C(=O)c2ncc[nH]2)cc1)Nc1cc(C(F)(F)F)cc(C(F)(F)F)c1 | 94.9%
59 | CCOC(=O)c1ccccc1-c1c2ccc(=[N+](C)C)cc-2oc2cc(N(C)C)ccc12 | 7.33% (active)
60 | CCN1C(=O)N(CC)C2C1NN=c1s/c(=C\c3ccc(C(F)(F)F)cc3)c(=O)n12 (stereo unspecified) | 24.2%
61 | Cc1nn(-c2ccccc2)c(N)c1N=C1NC(=O)/C(=C/c2ccc(Br)cc2)S1 | 73.8%
62 | O=C(c1c[nH]c2ccccc12)c1n[nH]c(=S)n1-c1cccc(Br)c1 | 96.3%
63 | Cc1ccc(/C=C/C(=O)Nc2ncc(Cc3ccc(F)cc3)s2)o1 | 66.3%
64 | O=C1/C(=C\c2cccc3nccnc23)SC(=S)N1CCc1ccc(O)cc1 | 84.9%
65 | COc1cccc(/C=C/C(=O)c2cccc(Nc3nc(Nc4ccccc4)nc(Nc4ccccc4)n3)c2)c1 | 106%
66 | C=C1C(=O)O[C@H]2[C@H]1CC/C(COC(=O)c1cc3cc(Cl)ccc3[nH]1)=C\CC[C@@]1(C)O[C@@H]21 | -61.2% (active)
67 | COc1ccc(Cn2cc(C(=O)N=Nc3c(O)[nH]c4c(C)cccc34)nn2)cc1 | 62.1%
68 | NC(=O)c1cnc(Nc2cccc(N)c2)nc1NCCCNC(=O)C1CCC1 | 33%
69 | CC1=C2[C@@H](CC1)[C@]1(C)O[C@@](C3CCCCC3)(C[C@H]1OC(=O)CO)[C@H]2OC(=O)/C=C/c1ccccc1 | 32.1%
70 | O=C(Nc1cnc(Nc2ccc(N3CCOCC3)nc2)nc1Oc1ccc(C(F)(F)F)cc1)c1ccncc1 | 85%
71 | Cc1c2cccnc2c(C)c2c1c1cc(CO)ccc1n2C | 14.7%
72 | CCN1CCN(CC(=O)Nc2ccc(-c3cn4c(n3)sc3cc(Oc5ccnc(C(=O)NC)c5)ccc34)cc2)CC1 | 85.9%
73 | COc1cc(OC)c2sc(-c3ccc(-n4cncc4-c4cc(OC)c(OC)c(OC)c4)cc3)nc2c1 | 68.7%
74 | Ic1ccccc1I | 105%
75 | CCC1S/C(=N\N=C(\C)c2cc3cc(Cl)ccc3o2)N(c2ccccc2)C1=O (stereo unspecified) | 118%
76 | CN(CCCNC(=O)CCOCCOCCOCCNC(=O)Cc1ccc2ccc3cccc4ccc1c2c34)CCCNc1cc(-c2ccc3ccccc3c2)nc2ccccc12 | -75.3% (active)
